Results published in PubChem BioAssay (NCI).
The panel holds about 83,000 compounds, 20% with a hit somewhere; the sample as a whole holds those more often.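 Negative percent growth values reflect cell death: -40 means 40% of the cells present at the start died, and -100 means all died.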 A number with no mark means an inactive call. Active and inactive are the calls of the source. The calls were made as follows: active = growth percent below 10; inactive = the rest.

Legend:
Test in all cases: NCI-60 one-dose screen, 48 h (100 = growth as untreated, 0 = no growth, -100 = all killed)
Conditions in all cases: 10 µM unless noted
DU-145 prostate = tested on: DU-145 prostate
K-562 leukemia = tested on: K-562 leukemia
MALME-3M melanoma = tested on: MALME-3M melanoma
MDA-MB-231 breast = tested on: MDA-MB-231 breast
RXF 393 renal = tested on: RXF 393 renal
SF-268 CNS = tested on: SF-268 CNS
SF-295 CNS = tested on: SF-295 CNS
SF-539 CNS = tested on: SF-539 CNS
UACC-257 melanoma = tested on: UACC-257 melanoma
M14 melanoma = tested on: M14 melanoma

Compound | growth (DU-145 prostate) | growth (K-562 leukemia) | growth (MALME-3M melanoma) | growth (MDA-MB-231 breast) | growth (RXF 393 renal) | growth (SF-268 CNS) | growth (SF-295 CNS) [%] | growth (SF-539 CNS) | growth (UACC-257 melanoma) [%] | growth (M14 melanoma)
CC1CCc2c(C(=O)Nc3ncc(Cc4cccc([N+](=O)[O-])c4)s3)csc2C1 (stereo not given) | 18% | 23.8% | 51% | 23.6% | -24.1% (active) | 43.9% | 14.3 | -7.87% (active) | 52 | 6.98% (active)
COc1cc(OCc2cccc(Br)c2C)cc(OC)c1C=O | 91.3% | 67% | 114% | 95.2% | 75.1% | 91.9% | 86.7 | 91.9% | 83 | 90.9%
O=C(CN1C(=O)S/C(=C\C(Cl)=C\c2ccccc2)C1=O)NCCc1ccc(O)cc1 | 18.2% | 10.1% | 52.1% | 30.4% | -22.7% (active) | 60.7% | 44 | 15.6% | 60.9 | -26.7% (active)
Cc1nc2sc(C(=O)Nc3cccc4ccccc34)c(N)c2cc1C(O)c1ccccc1 (stereo not given) | 5.38% (active) | 4.79% (active) | 46.9% | 17.1% | 36.2% | 23.5% | 10.2 | -7.12% (active) | 51.6 | 7.59% (active)
Cc1cn(-c2cc(NC(=O)c3cncc(C#Cc4cnc(N)c5ncccc45)c3)cc(C(F)(F)F)c2)cn1 | 93.7% | 5.81% (active) | 23.8% | 47.1% | 59.6% | 67.2% | 91 | 72.3% | 62.5 | 29.8%
O=C(COc1ccc(-c2nc3cc(Cl)c(Cl)cc3[nH]2)cc1)N=Nc1c(O)[nH]c2ccc(Cl)cc12 | 74.6% | 5.55% (active) | 49.5% | 76.8% | 77.6% | 89.4% | 74.8 | 84.2% | 105 | 66.5%
CCCCCCCC[C@@H]1N[C@@H](C(=O)OC)Cc2c1[nH]c1ccccc21 | 106% | 88.4% | 83% | 96.2% | 96.6% | 97.3% | 102 | 93.7% | 101 | 102%
O=C(NCCNc1nccc(Nc2ccc(S(=O)(=O)Nc3ccccn3)cc2)n1)c1cccc([N+](=O)[O-])c1 | 109% | 92.9% | 108% | 118% | 108% | 104% | 103 | 102% | 95.3 | 101%
CCN(CC)CCn1c2ccc(OC)cc2c2sc3cc(OC)ccc3c(=O)c21 | 44.9% | 4.61% (active) | -27% (active) | 40.5% | 12.7% | 38.5% | 18.9 | 22.7% | 41.3 | -77.9% (active)
Cc1ccc(NC(=O)Cn2cc(CN3CCN(c4ccnc5cc(Cl)ccc45)CC3)nn2)cc1 | 102% | 63.8% | 100% | 77.1% | 88.5% | 80.1% | 86.3 | 98.7% | 103 | 103%
CCOC(=O)C#Cc1c(C(=O)OCC)nnn1Cc1ccc([N+](=O)[O-])cc1 | 10.4% | 4.56% (active) | 53.8% | 83.1% | -58.4% (active) | 87.4% | 99.8 | 47.3% | 42 | 43.8%
COC(=O)[C@]1(C)CCC[C@]2(C)[C@H]3C[C@H]4C(C(C)C)=C[C@]3(CC[C@H]21)[C@@H]1C(=O)CC[C@H](OCCC#N)[C@@H]14 | 89.2% | 89.9% | 85.9% | 73.9% | 55.5% | 74.3% | 77.7 | 91.7% | 99.1 | 82.5%
O=C1C(Cl)=C(NCCCCCCNC2=C(Cl)C(=O)c3ccccc3C2=O)C(=O)c2ccccc21 | 104% | 69.7% | 88.8% | 78.2% | 123% | 98.2% | 114 | 115% | 75 | 87.9%
CS(=O)(=O)Nc1cc(-c2ccc3ncnc(Nc4ccc5c(cnn5Cc5ccc(F)cc5)c4)c3c2)cnc1Cl | 62.1% | 48.5% | -4.18% (active) | 32.9% | 9.93% (active) | 14.9% | 66.1 | 27.5% | 50 | 36.8%
C/C(=N\O)c1ccc(Cl)cc1 | 121% | 100% | 137% | 116% | 141% | 127% | 118 | 114% | 89.5 | 114%
CC(=O)n1nc(C(=O)OC(C)(C)c2ccccc2)c2ccccc21 | 111% | 97% | 105% | 85.4% | 92.2% | 99.2% | 93.1 | 97.7% | 89.5 | 96.4%
O=C(Nc1ccccc1O)c1ccc(CNC(=O)c2sccc2Nc2ccnc(C(F)(F)F)c2)cc1 | 46.7% | 25.1% | -2.09% (active) | 53% | 47.9% | 49.2% | 43.6 | 48.9% | 46.5 | 58.3%
COc1cccc(/C=C2\COc3ccc(O)c(O)c3C2=O)c1 | 4.84% (active) | 11.7% | -26.3% (active) | 0.944% (active) | -18.7% (active) | 5.27% (active) | 79.1 | -54.7% (active) | 28.1 | 26%
